Molecules are shown by their SMILES. Among all 300,000 compounds or so, about 37,000 (12%) were called active. Rule as the data show it: active = max response mostly above about 13% (no sharp cut-off); inactive = mostly below about 14%. The list comes from a sample in which actives are over-represented; it also holds similar structures and randomly drawn compounds.

This test in a line: Cycloheximide Counterscreen for Small Molecule Inhibitors of Shiga Toxin. Also: read at 38.3 µM for the half of the compounds with a filed dose; 0% is about no effect. The note with it: cell reporter, cycloheximide protein synthesis inhibition counterscreen; stronger effect = higher value. (In general: A counterscreen serves to expose hits that act by an unwanted route or on another target.)
Turning to `CC1Cc2ccccc2N1C(=O)CSc1nnc(C2CC2)n1C` (stereo not given), the max response was -2.64% (inactive).

Take `Cc1cc(C(=O)NNC(=S)NC(C)c2ccccc2)cs1` (stereo not given): the max response is -2.7% (inactive).

Turning to `COc1ccc(CC(=O)Nc2cc(S(=O)(=O)N3CCCCC3)ccc2N2CCN(C)CC2)cc1`, the max response was -2.16% (inactive).

Turning to `COc1ccc(C)cc1NC(=O)CSc1nc(SC)ns1`, the max response was 10.3% (inactive).

Take `C/C=C/c1ccc(OCCCCN2CCC(C)CC2)c(OC)c1`: the max response was 0.514% (inactive).

For `C/C(=N\Nc1ccc([N+](=O)[O-])cc1)c1ccc(-n2nncc2C(C)(C)C)cc1`, the max response is -3.73% (inactive).

As for `Cc1nc(SCC(=O)c2ccccc2)c([N+](=O)[O-])[nH]1`, the max response was -1.4% (inactive).

Regarding `Cc1ccc(NC(=O)c2ccc(Oc3ncccn3)cc2)cc1`, the max response is 32.1% (active).

On to `CCOC(=O)c1c(NC(=O)CSc2nccc(=O)[nH]2)sc(C)c1C`, for which the max response is -2.23% (inactive).

Turning to `Nc1ncc(-c2cc3ccccc3oc2=O)s1`, the max response was 43.5% (active).

In the case of `CC1CCN(c2oc(-c3ccccc3F)nc2C#N)CC1`, the max response is 28.8% (active).

Turning to `COc1ccc(C)cc1N(CC(=O)NC(C)c1ccccc1)S(C)(=O)=O` (stereo not given), the max response is 5.61% (inactive).

For `COc1ccc(CC(=O)Nc2ccc3c(c2)CCC3)cc1S(=O)(=O)N1CCOCC1`, the max response is 1.02% (inactive).

On to `CS(=O)(=O)c1ccc2nc(NC(=O)c3ccc(Cl)nc3)sc2c1`, for which the max response is 39.4% (active).

Regarding `O=C(NCc1ccccc1Cl)C1CCCN1S(=O)(=O)c1ccc(F)cc1` (stereo not given), the max response is -3.67% (inactive).

Turning to `CCCC[C@H]1COCCS(=O)(=O)N1Cc1cccc(Cl)c1`, the max response was 0.203% (inactive).

Turning to `CCc1ccc(OCC2c3cc(OC)c(OC)cc3CCN2C(C)=O)cc1` (stereo not given), the max response was -2.66% (inactive).

In the case of `CCCn1c(SCC(=O)c2ccc3c(c2)OCCO3)nnc1C(C)C`, the max response was 15.2% (active).

On to `CCOc1cccc(NC(=O)CC#N)c1`, for which the max response is -0.681% (inactive).

As to `COc1ccccc1C(=O)CSc1cccc[n+]1[O-]`, the max response was 9.7% (inactive).

Consider `CC(C)(C)[C@H]1C=C(C(=O)NCc2ccccc2)O[C@@H](OCc2ccc(CO)cc2)C1`, for which the max response is -1.33% (inactive).

For `COc1ccc(C(=O)Nc2cc(C)c(NC(=O)c3ccccc3OC)cn2)cc1`, the max response was 9.29% (inactive).

Turning to `CCc1cc(=O)oc2c(C)c(OCC(=O)NCCN3CCOCC3)ccc12`, the max response was 1.6% (inactive).

On to `Cc1c(-c2ccccc2)n[nH]c1C(=O)N=Nc1c(O)[nH]c2ccccc12`, for which the max response is 8.32% (inactive).

With `CC1(c2ccc(Cl)cc2)NC(=O)N(CC(=O)c2ccc3c(c2)OCO3)C1=O` (stereo not given), the max response is 14.2% (inactive).

Consider `COc1ccc(C(=O)NC(=S)NNC(=O)CCc2ccccc2)cc1`, for which the max response is 10.3% (inactive).

As to `CCOC(=O)CSc1nnc(CNc2ccc(F)cc2)o1`, the max response was -0.571% (inactive).

As to `O=S(=O)(Nc1ccccc1Cl)c1cccc2nsnc12`, the max response is 1.19% (inactive).

For `O=C(C[n+]1cc(-c2ccc(Cl)c(Cl)c2)n2c1CCC2)c1cccs1`, the max response is -1.98% (inactive).

For `CC(=O)Nc1ccc(S(=O)(=O)Nc2cccc(NC(=O)C(C)(C)C)c2)cc1`, the max response is 4.2% (inactive).

On to `Cc1ccc(NC(=O)c2csc3c2CCCC3)cc1`, for which the max response is 46.6% (active).

`O=C(CN1C(=O)NC(Cc2ccccc2)(Cc2ccccc2)C1=O)NCC1CCCCC1`: the max response was -2.12% (inactive).

`COc1ccc(C23NCCN2C(=O)c2ccccc23)cc1` (stereo not given): the max response is -7.41% (inactive).

With `O=C(CNC(=O)c1ccc(-c2ccccc2)cc1)OCc1ccc(Cl)cc1`, the max response is -0.931% (inactive).

On to `COc1cccc(CN(C)CC2CCCN(CCc3ccc(Cl)cc3)C2)c1OC` (stereo not given), for which the max response is -1.16% (inactive).

Consider `O=C(O)CCn1c(O)c(C=C2N=c3ccccc3=N2)sc1=S`, for which the max response was -1.81% (inactive).

For `Cc1ccc(Cc2cnc(NC(=O)/C(C#N)=C/c3ccc(-c4cccc([N+](=O)[O-])c4)o3)s2)cc1`, the max response was -0.479% (inactive).

Consider `Cc1ccc(/C=C(\C#N)C(=O)Nc2cccc3ncccc23)o1`, for which the max response was -2.46% (inactive).

Take `O=C(NC(=S)Nc1ccccc1N1CCCCC1)c1ccc(F)cc1`: the max response was 4.5% (inactive).

Consider `O=C(NCc1ccccc1)C1CCN(C(=O)Cc2ccccc2)CC1`, for which the max response was -1.63% (inactive).

Regarding `Cc1[nH]nc(-c2ccc(OCc3cnn(-c4ccccc4)c3)cc2O)c1Oc1ccc(Cl)cc1`, the max response is 0.856% (inactive).

As to `O=S(=O)(NCCCCCCNS(=O)(=O)c1c(F)cccc1F)c1ccc2c(c1)OCCO2`, the max response is -6.04% (inactive).

Take `O=C(CN1CCC(O)(c2cccc(C(F)(F)F)c2)CC1)NCCc1ccccc1`: the max response is -0.807% (inactive).

As for `CCC(Sc1nncn1C)C(=O)Nc1nnc(-c2ccc(Cl)cc2)s1` (stereo not given), the max response is 11.6% (inactive).

Consider `CCCCSCCCNC(=O)C1CCC(CNS(=O)(=O)c2ccc(NC(C)=O)cc2)CC1` (stereo not given), for which the max response was 0.78% (inactive).

On to `Cc1ccc(-c2cc(=O)c3ccc(F)cc3[nH]2)cc1`, for which the max response was 6.8% (active).

Turning to `CN(C)C(CNC(=O)c1cccc(C#N)c1)c1ccco1` (stereo not given), the max response was 8.17% (inactive).

Consider `Cn1c(N)c(C(=O)COC(=O)c2cnc(Cl)c(Cl)c2)c(=O)n(C)c1=O`, for which the max response is -2.82% (inactive).

For the compound `CCCCCNC(=O)Cc1ccc(OC)cc1`, the max response is -1.71% (inactive).

In the case of `CC(NCC(=O)Nc1cc(Cl)cc(Cl)c1)c1ccccc1` (stereo not given), the max response was -2.23% (inactive).

Take `CCOc1c(Cl)cc(/C=N/O)cc1OC`: the max response was 5.27% (inactive).

As for `COc1ccc(/C=C2/SC(=O)N(CCCCCC(=O)Nc3ccccc3C(=O)O)C2=S)cc1`, the max response was -7.35% (inactive).

Regarding `COc1cccc(-n2c(=S)sc3c(=O)n(-c4ccccc4C)c(SCC(=O)O)nc32)c1`, the max response was -1.2% (inactive).

Regarding `Cc1nc2ccccc2nc(C)c1=NOCc1ccc(Cl)cc1Cl`, the max response was 39.1% (active).

Regarding `CC1CCc2c(sc(NC(=O)c3ccc(Cn4cc(Br)cn4)o3)c2C(N)=O)C1` (stereo not given), the max response was 0.185% (inactive).

Turning to `O=C(c1ccccc1)c1ccc(OCC(O)CN2CCCC2)cc1` (stereo not given), the max response is 5.75% (inactive).

For the compound `Cn1c(=O)[nH]c(=O)c2c1nc(N1CCN(CCO)CC1)n2CCSc1nc2ccccc2s1`, the max response is -5.89% (inactive).

For the compound `COC(=O)c1ccc(COc2ccc(/C=C/C(=O)c3ccc(OC)c(CSCC(=O)O)c3)cc2OC)cc1`, the max response was 16.2% (active).

Regarding `C[C@@H]1C[C@@H]2O[C@H]2/C=C\C=C\C(=O)Cc2c(Cl)c(O)cc(O)c2C(=O)O1`, the max response is 8.16% (active).

Turning to `CCOC(=O)COc1nc(C)cc(C(F)(F)F)c1C#N`, the max response was -3.74% (inactive).

These data come from PubChem BioAssay AID2314 (National Center for Advancing Translational Sciences (NCATS), 2010).
